IMPase Li cell: cell-permeable IMPase inhibitors with lithium potentiation. hit rate 0.35% among 210,000. Potency, µM (series often up to 59.4 µM), most hits filed as inhibitors. CHO-M1 cells, IP1 TR-FRET (IP-One), carbachol + lithium;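 further: IP1 builds up when IMPase is blocked and the TR-FRET signal falls; nearly all actives have a fitted effect of over 50% in size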
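Concentration–response in CHO-M1 cells, lithium-potentiated; 30 min at 37C. IP1 detected by competitive TR-FRET after 10 min lysis at RT. Hill-fitted AC50.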
Tb PFK inh: blocks T. brucei phosphofructokinase. Potency, µM (highest dose often 57.5 µM), most hits filed as inhibitors. hit rate 0.17% among 330,000. O15648. T. brucei PFK, ADP-Glo luminescence; further: nearly all actives have a fitted effect of over 60% in size
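Compounds were pin-transferred as a titration series up to 57 uM into substrate buffer (0.5 mM F6P, 0.1 mM ATP, pH 8.0), then 1.25 nM PFK was added and reactions ran 45 min before ADP-Glo detection.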
MBNL1-CUG inh: blocks human MBNL1 binding to CUG repeat RNA; TR-FRET MBNL1-His/biotin-(CUG)12 binding, 665/545 ratio; hit rate 0.036% among 280,000; Potency, µM (doses to about 57.5 µM), usual class: inhibitors; active means well fitted inhibition curve with a large enough effect in the signal ratio, with a control signal flat, not every such curve was filed as active; inconclusive means small, poorly fitted or top-dose-only effect, or effect the other way, or a change in a side signal; inactive means no such curve, though single readings can be large or run the other way; the % refers to the signal ratio
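TR-FRET between His-tagged MBNL1 and biotin-(CUG)12 RNA, detected with Tb anti-His antibody (0.055 ng/ul) and streptavidin-XL665 (5 nM), 60 min at room temperature. Compounds titrated 92 nM to 58 uM; 665/545 nm ratio normalized to buffer and complex controls.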
NPSR antag: antagonists of human neuropeptide S receptor cAMP signaling. CHO-NPSR cells, cAMP TR-FRET, antagonist mode. Potency, µM (doses to about 38.3 µM), hits mostly inhibitors. Q6W5P4. AID 1461. hit rate 1% among 220,000; further: nearly all actives have a fitted effect of over 50% in size
RGS12 GoLoco inh: inhibitors of human Gai1-RGS12 GoLoco interaction (red fluorophore). Gai1:RGS12 GoLoco peptide FP, rhodamine, 10 min. Potency, µM (titrated, usually from 61.6 µM), usual class: inhibitors. hit rate 0.44% among 230,000. P63096. AID 880; active means well fitted inhibition curve with a large enough effect, not every such curve was filed as active; inactive means no such curve, though single readings can be large or run the other way; further: nearly all actives have a fitted effect of over 30% in size
Target sequence (P63096 whole entry, looked up): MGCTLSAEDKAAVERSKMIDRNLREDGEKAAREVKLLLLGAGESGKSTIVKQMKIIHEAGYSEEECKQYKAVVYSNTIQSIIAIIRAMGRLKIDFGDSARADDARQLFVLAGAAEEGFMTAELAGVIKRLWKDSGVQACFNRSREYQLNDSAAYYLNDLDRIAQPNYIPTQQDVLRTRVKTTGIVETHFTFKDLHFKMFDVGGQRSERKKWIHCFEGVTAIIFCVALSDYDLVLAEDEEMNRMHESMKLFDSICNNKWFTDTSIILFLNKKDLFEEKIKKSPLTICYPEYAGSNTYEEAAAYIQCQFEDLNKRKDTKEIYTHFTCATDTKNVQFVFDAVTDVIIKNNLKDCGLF
Numbers stand for hits; . = inactive; ? = inconclusive; / = no result shown; ! = repeats disagree; [ ] = remark or other dose. This excerpt belongs to a sample that is enriched for hits. Unless noted, the call rests on the fitted dose curve; in most records, active means well fitted curve in the direction sought with a large enough effect; inconclusive means small, poorly fitted or top-dose-only effect, or another doubt; inactive means no such curve, though single readings can be large; an effect the other way counts as inactive or inconclusive.

SMILES | IMPase Li cell | Tb PFK inh | MBNL1-CUG inh | NPSR antag | RGS12 GoLoco inh
Clc1cccc(N2CCNCC2)c1 | . | . | / | . | .
CC(C)[C@@]1(NC(=O)[C@@H]2C[C@@H]3c4cccc5[nH]cc(c45)C[C@H]3N(C)C2)O[C@@]2(O)[C@@H]3CCCN3C(=O)[C@H](Cc3ccccc3)N2C1=O | . | . | . | 2µM | .
O=C(COC(=O)Cc1ccccc1)NC(=O)NC1CCCCC1 | / | . | / | / | /
COc1ccc(N=C2SCCCN2C)cc1 | . | . | ? | . | 7.94µM
Cc1c(C=C2C(=O)N(C)C(=O)N(C)C2=O)c(=O)n(-c2ccccc2)n1C | . | ? | . | . | .
Nc1ccc(Cl)c(Cl)c1 | . | / | / | / | .
CC1=NCCc2c1[nH]c1cc(O)ccc21 | ? | . | / | / | 28.2µM!
COc1ccc(N2C(=O)/C(=C/C=C/c3ccccc3[N+](=O)[O-])C(=O)NC2=S)cc1 | . | . | . | 10µM | .
CC(C)[C@H]1C(=O)N2CCC[C@H]2[C@]2(O)O[C@](NC(=O)[C@@H]3C=C4c5cccc6[nH]cc(c56)C[C@H]4N(C)C3)(C(C)C)C(=O)N12 | . | . | ? | 1µM | 11.2µM
CC[C@@]1(O)C(=O)OCc2c1cc1n(c2=O)Cc2cc3c(O)cccc3nc2-1 | 8.91µM | / | / | / | .
Cc1cc(C(=O)Nc2ccccc2)nn1C(C)(C)C | / | . | . | . | .
Cc1ccc(N2C(=O)NC(=O)/C(=C\c3cc(C)n(-c4sc5c(c4C#N)CCCC5)c3C)C2=O)cc1 | . | . | . | . | .
N#CC(C#N)=NNc1ccc([N+](=O)[O-])cc1 | / | . | ? | 3.98µM | .
N[C@@H](CCl)C(=O)O | . | / | / | . | .
[O-][Br+2]([O-])O | . | / | / | / | .
CNC(=O)OCCc1n(C)cc[n+]1C | . | . | . | . | 1.58µM
CN(C)[C@@H]1C(=O)C(C(N)=O)=C(O)[C@@]2(O)C(=O)C3=C(O)c4c(O)cccc4[C@@](C)(O)[C@H]3[C@H](O)[C@@H]12 | 10µM! | ? | ? | . | .
N#CCCn1cc(C(=O)Nc2ccc(F)cc2)c(-c2ccc([N+](=O)[O-])cc2)n1 | . | . | ? | . | .
CCN1/C(=C\C=C\C2=[N+](CC)c3ccccc3C2(C)C)C(C)(C)c2ccccc21 | . | ? | ? | 15.8µM | .
CCC(=O)OC1CCC2C3CCC4=CC(=O)CC[C@@]4(C)C3CC[C@]12C (some centres undefined) | . | / | / | / | 14.1µM
CCSc1cc(C2C(C#N)=C(N)Oc3n[nH]c(C)c32)c(C)o1 (centres undefined) | . | . | . | . | .
Cc1cc(C)cc(N2C(=O)NC(=O)/C(=C\c3cccn3-c3ccc(Cl)cc3)C2=O)c1 | . | . | . | 5.01µM | .
c1cc(CCN2CCCC2)ccn1 | / | . | / | . | 7.08µM
O=C(Cc1ccc(Br)cc1)N1CCN(Cc2ccccc2)CC1 | . | . | . | . | .
CCOC(=O)c1c(-n2c(C)cc(C=C3C(=O)NC(=S)NC3=O)c2C)sc2c1CCCC2 | . | . | . | 3.98µM | .
SMILES | IMPase Li cell | Tb PFK inh | MBNL1-CUG inh | NPSR antag | RGS12 GoLoco inh
CN[C@@H]1C[C@@]2(C)O[C@@H]([C@@H]1OC)n1c3ccccc3c3c4c(c5c6ccccc6n2c5c31)C(=O)NC4 | . | / | / | / | .
O=C(O)c1cc[c]([Hg][Cl])cc1 | . | 4.26µM | / | . | 1.26µM
CCC(Oc1ccc(Cl)cc1)C(=O)OC1CC2CCC(C1)N2C (centres undefined) | . | / | / | / | .
NC(Cc1cc(O)c(O)cc1O)C(=O)O (centres undefined) | . | 0.849µM | / | ? | 14.1µM
COc1ccc2c3c([nH]c2c1)C(C)=NCC3 | ? | . | ? | . | .
CCCN1CCO[C@@H]2c3cc(O)ccc3OC[C@@H]21 | . | / | / | / | .
COc1ccc(C(=O)O)cc1OC | . | / | / | / | 31.6µM
CC[n+]1c(-c2ccccc2)c2cc(N)ccc2c2ccc(N)cc21 | . | / | / | / | 5.62µM
Cc1ccc(S(=O)(=O)N2CCCCC2)cc1NC(=O)CN1CC=C(c2ccccc2)CC1 | . | . | . | . | .
CC1CC[C@@]2(NC1)OC1CC3C4CC[C@@H]5CC(O)CC[C@@]5(C)C4CC[C@]3(C)C1C2C (some centres undefined) | . | / | / | / | 31.6µM
C[CH2][Hg][S]c1ccccc1C(=O)O | . | / | / | / | 28.2µM
COc1cccc(CC(=O)N2CCN(Cc3cccc(Cl)c3)CC2)c1 | / | . | . | / | /
CCOC(=O)c1cc(C)n(CCc2cnc[nH]2)c1C | . | . | . | . | .
c1ccc2c(c1)CCNC2 | . | / | / | / | .
CC(C)C[C@H]1C(=O)N2CCC[C@H]2[C@]2(O)O[C@](NC(=O)[C@@H]3C=C4c5cccc6[nH]c(Br)c(c56)CC4N(C)C3)(C(C)C)C(=O)N12 (some centres undefined) | . | . | ? | 1.58µM | .
COCCCn1c(N)c(C(=O)NCCC(C)C)c2nc3ccccc3nc21 | . | . | . | 10µM | .
O=c1ccc2cc(OC3OC(CO)C(O)C(O)C3O)c(O)cc2o1 (centres undefined) | 10µM | / | / | / | .
NCCc1ccc(S(N)(=O)=O)cc1 | . | . | . | . | .
O=C1NC(=O)N(c2ccccc2)C(=O)/C1=C/c1ccc(Sc2ccccc2)o1 | . | . | . | 10µM | .
COc1ccccc1N1C(=O)NC(=O)/C(=C/c2ccc3c4c(cccc24)CC3)C1=O | / | . | ? | 10µM | /
CCC(CO)NC(=O)[C@@H]1C=C2c3cccc4[nH]cc(c34)C[C@H]2N(C)C1 (some centres undefined) | . | / | ? | . | .
O=C(NCC(c1cccs1)N1CCOCC1)c1cc([N+](=O)[O-])cc([N+](=O)[O-])c1 (centres undefined) | . | . | ? | . | .
NC1=NC([S][Hg][c]2ccc(N)cc2)c2ncn([C@@H]3O[C@H](CO)[C@@H](O)[C@@H]3O)c2N1 (some centres undefined) | . | / | / | / | 0.501µM
N#CC(C#N)=NNc1ccc(-n2ccc(C(F)(F)F)n2)cc1 | / | . | . | 2.51µM | .
Nc1c(C(=O)NCc2ccco2)c2nc3ccccc3nc2n1Cc1ccc(F)cc1 | . | . | . | 10µM | .

High-throughput results (PubChem BioAssay)
